# Experimental data taken from the supplement of paper PMC7156485.
# ± gives the standard deviation of the averaged measurements.
# Legend:
# Conditions in all cases: concentration: 10 µM; 24 h
# HCC1569 [1] = experiment: cell number relative to DMSO (% of DMSO); higher = more cells (less growth inhibition / toxicity)
# In short: (§1)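 Cell number or H1.0 nuclear intensity appears as percent of the plate control, based on the median of replicates. Measurements came from HCC1569 and TDF cells exposed in triplicate to compounds at 10 µM for 24 h at 37 °C, then imaged in six fields per well at ×10. Positional effects were smoothed out of HCC1569 values.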
# TDF [2] = experiment: as above
# In short: as §1
# TDF [3] = experiment: H1.0 immunofluorescence intensity relative to DMSO (% of DMSO); higher = stronger H1.0 induction, active = 120 or more
# In short: as §1
# HCC1569 [4] = experiment: H1.0 immunofluorescence intensity relative to DMSO (% of DMSO); higher = stronger H1.0 induction, active = 140 or more
# In short: as §1
# 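Wherever H1.0 immunofluorescence intensity relative to DMSO is given: TDF is a line of transformed human dermal fibroblasts of mesenchymal origin.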
# 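Wherever cell number relative to DMSO is given: TDF denotes transformed human dermal fibroblasts of mesenchymal origin.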
SMILES,cell number (HCC1569 [1]),cell number (TDF [2]),H1.0 immunofluorescence intensity (TDF [3]),H1.0 immunofluorescence intensity (HCC1569 [4])
CC(C)(C)c1o[nH]c(=O)c1CC(N)C(=O)O (stereo not drawn),98.3,104,90 (inactive),95 (inactive)
CCCCCN(C)CCC(O)(P(=O)([O-])O)P(=O)(O)O.[Na+],99.5,105,89.4 (inactive),102 (inactive)
"O=C(O)C=CC(=O)O.O=[N+]([O-])c1ccc2nc(N3CCNCC3)ccc2c1 [Quipazine, 6-nitro-, maleate]",96.6,95.5,95.2 (inactive),107 (inactive)
"CCCN1CCCC2Cc3[nH]ncc3CC21.Cl (single isomer, unassigned; (-)) [(-)-Quinpirole hydrochloride]",99.3,101,87.5 (inactive),100 (inactive)
CN(C)C(=O)C(CCN1CCC(O)(c2ccc(Cl)cc2)CC1)(c1ccccc1)c1ccccc1.Cl [Loperamide.HCl],102,98.6,97.6 (inactive),105 (inactive)
CC(CCc1ccccc1)NC(C)C(O)c1ccc(O)cc1.Cl (stereo not drawn) [Buphenine.HCl],101,104,90 (inactive),115 (inactive)
C[N+](C)(C)CC(=O)O.[Cl-] [Betaine hydrochloride],104,113,89.4 (inactive),82.7 (inactive)
"CC(=O)C1CCC2C3CCC4CC(O)CCC4(C)C3C(=O)CC12C (stereo not drawn) [5alpha-Pregnan-3alpha-ol-11,20-dione]",107,108,94.1 (inactive),98.7 (inactive)
"CN1CCN(c2ccc3ccccc3n2)CC1.O=C(O)C=CC(=O)O.O=C(O)C=CC(=O)O [Quipazine, N-methyl-, dimaleate]",102,104,93 (inactive),89.8 (inactive)
COC12CC(COC(=O)c3cncc(Br)c3)CN(C)C1Cc1cn(C)c3cccc2c13 (stereo not drawn) [Nicergoline],104,102,92.9 (inactive),102 (inactive)
"CC12CCC(O)CC1CCC1C2CCC2(C)C(C(=O)CO)CCC12 (stereo not drawn) [3-alpha,21-Dihydroxy-5-alpha-pregnan-20-one]",102,89,98.8 (inactive),87 (inactive)
"CC(N)C(O)c1ccc(O)c(O)c1 (single isomer, unassigned; (-)) [(-)-alpha-Methylnorepinephrine]",99.4,98.5,85.9 (inactive),93.1 (inactive)
Cc1sc2ccccc2c1CC1=NCCN1.O=C(O)C(=O)O [Benazoline oxalate],104,106,92 (inactive),81.1 (inactive)
C#C[C@]1(O)CC[C@H]2[C@@H]3CC[C@H]4Cc5nc6nc7ccccc7n6cc5C[C@]4(C)[C@H]3CC[C@@]21C,74.8,88.1,99 (inactive),145 (active)
NCC(CC(=O)O)c1ccc(Cl)cc1 (racemic),99.3,112,94.3 (inactive),99.1 (inactive)
"O=[N+]([O-])c1ccc(O[C@@H]2O[C@H](CO)[C@@H](O)[C@H](O)[C@H]2F)c([N+](=O)[O-])c1 [2,4-Dinitrophenyl 2-fluoro-2-deoxy-beta-D-glucopyranoside]",105,111,86.5 (inactive),93.2 (inactive)
Br.COC(=O)C1=CCCN(C)C1 [Arecoline hydrobromide],101,102,93.3 (inactive),86.6 (inactive)
Cl.OCC1C(O)C(O)C2C(O)CCN12 (stereo not drawn),101,111,97 (inactive),97.5 (inactive)
O=C1NCN(c2ccccc2)C12CCN(CC1COc3ccccc3O1)CC2 (stereo not drawn) [Spiroxatrine],98.9,105,101 (inactive),97.4 (inactive)
C#CCNC(C)Cc1ccccc1.Cl (stereo not drawn) [R-(-)-Desmethyldeprenyl hydrochloride],102,103,97.2 (inactive),90.7 (inactive)
"CN1CCc2cc3c(cc2C1C1OC(=O)c2c1ccc1c2OCO1)OCO3 (single isomer, unassigned; (+)) [(+)-Bicuculline]",92.1 ± 16,89.1 ± 15,98.9 (inactive),92.6 (inactive)
CCCN1CCCC2Cc3nc(N)ncc3CC21.Cl.Cl (stereo not drawn) [Quinelorane dihydrochloride],99.7,113,95 (inactive),106 (inactive)
CCCCC(C)C(OC(=O)CC(CC(=O)O)C(=O)O)C(CC(C)CCCCCCC(O)CC(O)C(C)N)OC(=O)CC(CC(=O)O)C(=O)O (stereo not drawn) [Fumonisin B2],100,102,97.3 (inactive),89.7 (inactive)
Br.CCC1CN2CCc3cc(OC)c(OC)cc3C2CC1CC1NCCc2cc(O)c(OC)cc21 (stereo not drawn),59.6,21.4,135 (active),104 (inactive)

SMILES,cell number (HCC1569 [1]),cell number (TDF [2]),H1.0 immunofluorescence intensity (TDF [3]),H1.0 immunofluorescence intensity (HCC1569 [4])
CCOC(=O)c1ncn2c1C1CCCN1C(=O)c1cc(OC)ccc1-2 (stereo not drawn),103,108,88.2 (inactive),102 (inactive)
"CCCC[N+]1(C)C2CC(OC(=O)C(CO)c3ccccc3)CC1C1OC12.[Br-] (single isomer, unassigned; (-)) [(-)-Scopolamine,n-Butyl-, bromide]",101,106,96 (inactive),109 (inactive)
COc1ccc2c(c[n+](C)c3c4cc5c(cc4ccc23)OCO5)c1OC.[Cl-] [Chelerythrine Chloride],90.9,98.2,94 (inactive),123 (inactive)
CCC12C=CCN3CCC4(c5ccc(OC)cc5N(C)C4C(O)(C(=O)OC)C1OC(C)=O)C32 (stereo not drawn) [Vindoline],102,91.6,91.7 (inactive),90.1 (inactive)
CCC1=CC2CN3CCc4c([nH]c5ccccc45)C(C(=O)OC)(C2)C13 (stereo not drawn) [Catharanthine],104,94.7,102 (inactive),92.1 (inactive)
O=[N+]([O-])C=Cc1ccc2c(c1)OCO2 [Syk Inhibitor III],37.1,33.2,122 (active),99.6 (inactive)
O=C(O)C1C2CCC(O2)C1C(=O)O (stereo not drawn) [Endothall],97.6,97.8,108 (inactive),129 (inactive)
CCN(CC)c1ncnc2c1ncn2C1OC(COP(=O)([O-])OP(=O)([O-])C(Br)(Br)P(=O)([O-])O)C(O)C1O.[Na+].[Na+].[Na+] (stereo not drawn),102,101,92.6 (inactive),96.5 (inactive)
CC(=O)OC1C2C(OC(=O)Cc3ccccc3)C(C)CC2(OC(C)=O)C(=O)C(C)=CC2C(CCC13CO3)C2(C)C (stereo not drawn) [Euphorbiasteroid],102,106,105 (inactive),91.5 (inactive)
CC(C)=CCCC1(C)C=Cc2c(O)c3c(c(CC=C(C)C)c2O1)OC12C(=CC4CC1C(C)(C)OC2(CC=C(C)C(=O)O)C4=O)C3=O (stereo not drawn) [Gambogic acid],14.1,10.6,148 (active),58.8 (inactive)
CN1CCC23CCCCC2C1Cc1ccc(O)cc13.O=C(O)C(O)C(O)C(=O)O [Dextrorphan D-tartrate],103,105,93.1 (inactive),89.2 (inactive)
COC(C(=O)C(O)C(C)O)C1Cc2cc3cc(OC4CC(OC5CC(O)C(OC)C(C)O5)C(OC(C)=O)C(C)O4)c(C)c(O)c3c(O)c2C(=O)C1OC1CC(OC2CC(OC3CC(C)(O)C(OC(C)=O)C(C)O3)C(O)C(C)O2)C(O)C(C)O1 (stereo not drawn) [Chromomycin A3],42.1,19.4,175 (active),196 (active)
Cl.Oc1ccc2c3c1OC1C(O)CCC4(O)C(C2)N(CC2CCC2)CCC314 (stereo not drawn) [Nalbuphine hydrochloride],105,104,92.6 (inactive),88.2 (inactive)
CCn1cc(C(=O)O)c(=O)c2cc3c(cc21)OCO3 [Oxolinic acid],100,109,104 (inactive),101 (inactive)
"CCCCCC1OC1CC=CCCCCCCCC(=O)O (stereo not drawn) [Leukotoxin B (12,13-EODE)]",105,106,96.8 (inactive),100 (inactive)
CC(C)C1C(=O)OC2CCN3CC=C(COC(=O)C(C)(O)C1(C)O)C23 (stereo not drawn) [Trichodesmine],99.6,103,93.2 (inactive),89.8 (inactive)
CC(C)Oc1cccnc1N(C)C1CCN(Cc2ccccc2)CC1.O=C(O)C=CC(=O)O,103,106,99 (inactive),112 (inactive)
c1ccc2c3c([nH]c2c1)CNCC3 [Noreleagnine],103,108,92.6 (inactive),88.4 (inactive)
CC1(C)CCCC(C)(C)N1[O],99.1,96.8,100 (inactive),99.1 (inactive)
OC1CN2CCCC(O)C2C1O (stereo not drawn) [Swainsonine],100,98.6,99.5 (inactive),95.8 (inactive)
"COc1ccc2c3c1OC1C(=O)CCC4(O)C(C2)N(CC2CC2)CCC314.Cl (single isomer, unassigned; (-)) [(-)-3-Methoxynaltrexone hydrochloride]",104,109,88.4 (inactive),86.7 (inactive)
CC(=O)N1N=C(c2ccc(N)cc2)c2cc3c(cc2C[C@H]1C)OCO3,95.4,103,106 (inactive),95.8 (inactive)
"CC12CCC3C(CCC4=C(O)C(=O)CCC43C)C1CCC2=O (stereo not drawn) [4-Androsten-4-ol-3,17-dione]",102,96.7,93.4 (inactive),89.7 (inactive)
